# According to PubChem BioAssay AID1851 (National Center for Advancing Translational Sciences (NCATS), 2009):
# Values joined by “and” are separate entries in the source; they are usually repeats but may differ in a detail not shown here. Equal entries are not always repeated. The whole screen tested about 16,000 compounds, of which about 2,600 (16%) were called active. Roughly 20% stayed inconclusive and do not appear here. The sample holds actives, similar compounds and a random draw of the others, so the mix is not that of the screen. Calls come from the whole dose curve; as a rule, active = well fitted curve in the direction sought with a large enough effect; inconclusive = small, poorly fitted or top-dose-only effect, or effect the other way; inactive = no such curve, though single readings can be large or run the other way. A structure can be active in one record and inactive in another.
# Target: Cytochrome P450 2D6 (Homo sapiens) (UniProt P10635)
# Sequence (P10635 whole entry, looked up): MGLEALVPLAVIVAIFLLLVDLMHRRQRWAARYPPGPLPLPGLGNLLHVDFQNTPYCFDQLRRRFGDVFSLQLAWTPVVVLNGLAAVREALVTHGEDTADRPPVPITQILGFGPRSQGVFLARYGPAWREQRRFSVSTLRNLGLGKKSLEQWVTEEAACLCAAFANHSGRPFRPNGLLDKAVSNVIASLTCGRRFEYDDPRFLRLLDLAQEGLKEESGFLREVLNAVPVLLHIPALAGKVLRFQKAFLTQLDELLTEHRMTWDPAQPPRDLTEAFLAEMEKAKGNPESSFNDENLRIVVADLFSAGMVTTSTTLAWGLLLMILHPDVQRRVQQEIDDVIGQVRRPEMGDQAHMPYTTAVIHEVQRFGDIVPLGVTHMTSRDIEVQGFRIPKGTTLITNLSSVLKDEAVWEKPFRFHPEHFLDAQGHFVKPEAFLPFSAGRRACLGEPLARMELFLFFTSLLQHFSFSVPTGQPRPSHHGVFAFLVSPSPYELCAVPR
# Assay: Cytochrome panel assay with activity outcomes
# Conditions: recombinant CYP, pro-luciferin dealkylation, luminescence, p450-cyp2d6; series mostly up to 57.1 µM; activity, negative = inhibition: at the top concentration
# Method: The P450 gene superfamily is involved in the metabolism and clearance of xenobiotics. This assay used various human CYP P450 isozymes to measure the dealkylation of various pro-luciferin substrates to luciferin. The luciferin is then measured by luminescence after the addition of a luciferase detection reagent. Pro-luciferin substrate concentration in the assay was equal to its KM for its CYP P450 isozyme. Inhibitors and some substrates limit the production of luciferin, and decrease measured luminescence.
# NCGC Assay Protocol Summary:
# 1, Reagent, 2 uL, Isozyme and Pro-Luciferin
# 2, Library compounds, 23 nl, 40 uM to 0.24 nM dilution series
# 3, Controls, 23 nl, Isozyme specific inhibitor
# 4, Reagent, 2 uL, NADPH regeneration solution
# 5, Incubation time, 60 min, Isozyme specific temperature
# 6, Reagent, 4ul, Detection reagent
# 7, Incubation time, 20 min, Isozyme specific temperature
# 8, Detection, 1 sec, ViewLux luminescent read
# The luciferase-based P450-GloTM Screening Systems were obtained from Promega (Madison, WI) for CYP 1A2 (V9770), CYP 2C9 (V9790), CYP2 C19 (V9880), CYP 2D6 (V9890), and CYP 3A4 Luciferin-PPXE (V9910) and were adapted for 1,536-well microplates and an automated protocol. The control compounds furafylline for 1A2 (F124), sulfaphenazole for CYP 2C9 (S0758), ketoconazole for CYP 2C19 (K1003), quinidine for 2D6 (Q3625), and ketoconazole for 3A4 (K1003) were purchased from Sigma Aldrich (St. Louis, MO). Recombinant P450 enzymes were obtained from baculovirus constructs expressed in insect cells (BD/Gentest).
# Medium-binding white solid Kalypsys plates used. Mixtures kept on ice. 1A2: 10 nM 1A2, 100 uM Luc-ME, 100 mM KPO4; 2C9: 10 nM 2C9, 100 uM Luc-H, 25 mM KPO4; 2C19: 5 nM 2C19, 10 uM Luc-H EGE, 50 mM KPO4; 2D6: 5 nM 2D6, 30 uM Luc-ME EGE, 100 mM KPO4; 3A4: 10 nM, 25 uM Luc-PPXE. All amounts are reflected in their final concentration, working concentration is 2x.
# NADPH regeneration solution: 1.3 mM NADP+, 3.3 mM glucose-6-phosphate, 3.3 mM MgCl2, 0.4 U/mL glucose-6-phosphate dehydrogenase for all isozymes, 200 mM KPO4 for 3A4. Mixture prepared at RT but kept on ice during automated run.
# RT incubation in auxilliary plate hotel for 1A2, 2D6, and 3A4; 37C for 2C9 and 2C19.
# Keywords: P450, CYP1A2, CYP2C19, CYP2C9, CYP2D6, CYP3A4, Luciferase, MLSMR, MLSCN, NIH Roadmap, qHTS, NCGC
# % is set by controls: 0 for no effect and ±100 for the full control effect.
Structure (SMILES),"activity, negative = inhibition",AC50
CN1[C@@H]2CC[C@H]1CC(O)C2 (stereo not given in full),-4.03% [at 25.6 µM] (inactive),
Nc1ccc(S(=O)(=O)c2ccc(NCN3C(=O)NC(=O)C(=O)C3=O)cc2)cc1,4.3% [at 11.4 µM] (inactive),
CC(C)NC(=O)N1CCCC2(CCN(C(=O)Oc3ccccc3)CC2)C1,0.403% (inactive),
CCn1c(O)c(C(c2ccccn2)c2c(O)n(CC)c(=S)[nH]c2=O)c(=O)[nH]c1=S,2.86% (inactive),
CC(C)NC(=O)N1CCC2(CC1)CCN(C(=O)Oc1ccccc1)CC2,-2.03% (inactive),
CC(=O)O/C(=C1/C[C@H]2[C@@H]3CC=C4C[C@@H](OC(C)=O)CC[C@]4(C)[C@@H]3CC[C@]2(C)C1=O)C(F)(F)F,-5.95% [at 11.4 µM] (inactive),
COc1ccc(C[C@@H](N)c2ccc(OC)cc2)cc1,,0.631 µM (active)
CCCCN1C(=O)/C(=C/c2ccc(N(C)C)cc2)C(=O)N(Cc2ccco2)C1=O,2.94% (inactive),
CN1CCN(c2ncc3ncc(=O)n(C)c3n2)CC1,10.1% (inactive),
CC(=O)OC1N=C(c2ccccc2)c2cc(Br)ccc2N(C)C1=O (stereo not given),-17.4% (inactive),
CN(C)[C@H]1C(=O)C(C(N)=O)=C(O)[C@]2(O)C(=O)C3=C(O)c4c(O)cccc4[C@@](C)(O)[C@H]3C[C@@H]12,13.9% [at 25.6 µM] (inactive),
CCC1(CCSC(=N)N)C(=O)NC(=O)NC1=O,12.5% [at 11.4 µM] (inactive),
O=[N+]([O-])c1cc([As](=O)(O)O)ccc1O,-1.12% [at 25.6 µM] (inactive),
NC(N)=Nc1ccc2[nH]c3c(c2c1)C[C@]1(O)[C@@H]2Cc4ccc(O)c5c4[C@]1(CCN2CC1CC1)[C@H]3O5,2.41% (inactive),
CN1CC[C@@]2(CCCN(C(=O)c3ccncc3)C2)C1,-13.8% (inactive),
NCCc1ccc(O)cc1,-10.7% (inactive),
C[C@@H]1O[C@H](O[C@@H]2C[C@@H](O)[C@]3(CO)[C@H]4[C@H](O)C[C@]5(C)[C@@H](C6=CC(=O)OC6)CC[C@@]5(O)[C@@H]4CC[C@]3(O)C2)[C@@H](O)[C@H](O)[C@H]1O,,0.0501 µM (active)
C[C@@H]1O[C@H](C[N+](C)(C)C)CS1,4.31% (inactive),
Cn1c[n+](C)cc1C(O)c1ccccc1 (stereo not given),-5.07% (inactive),
CCCN(CCC)[C@@H]1CCc2c(OC)cccc2[C@@H]1C,5.27% (inactive),
c1cc(N2CCCC3(CCNCC3)C2)ccn1,,10 µM (active)
COc1ccc2c(c1O)-c1c(OC)c(OC)cc3c1[C@H](C2)N(C)CC3,-10.8% [at 25.6 µM] (inactive),
[N-]=[N+]=NCC(=O)c1c[nH]c(=O)[nH]c1=O,8.7% [at 11.4 µM] (inactive),

Structure (SMILES),"activity, negative = inhibition",AC50
O=C(/C=C\c1ccc(Cl)cc1)N[C@@]12CCC(=O)[C@@H]3Oc4c(O)ccc5c4[C@@]31CCN(CC1CC1)[C@@H]2C5,,5.01 µM (active)
Cc1o[nH]c(=O)c1C[C@H](N)C(=O)O,,inactive and 15.8 µM (active)
CCCn1c(C)c(C(=O)c2cccc3ccccc23)c2ccccc21,-2.05% (inactive),
COc1cc(CCN)ccc1O,-0.172% (inactive),
O=P(O)(O)CCP(=O)(O)O,10.1% [at 11.4 µM] (inactive),
C=CCN1C[C@H](C)N([C@@H](c2ccccc2)c2ccc(C(=O)N(CC)CC)cc2)C[C@H]1C,,inactive
C[C@@H]1[C@@H](C)N1C[C@H](O)Cn1ccnc1[N+](=O)[O-] (stereo not given in full),4.54% [at 11.4 µM] (inactive),
CS(=O)(=O)N1CCCC(C(=O)N2CCC3(CC2)OCCO3)C1 (stereo not given),8.4% (inactive),
CN1C[C@@H](CS(=O)(=O)N(C)C)C[C@H]2c3cccc4c3c(cn4C)C[C@@H]21,,3.98 µM (active)
S=C=Nc1cccc(C2(N3CCCCC3)CCCCC2)c1,,10 µM (active)
O=C(NCP(=O)(O)O)c1cccnc1,-2.73% [at 11.4 µM] (inactive),
COc1ccc(C(=O)c2c(C)n(CCN3CCOCC3)c3cc(I)ccc23)cc1,6.13% (inactive),
C[N+]1([O-])[C@@H]2CC[C@H]1CC(OC(=O)[C@@H](CO)c1ccccc1)C2 (stereo not given in full),9.36% [at 25.6 µM] (inactive),
CSCC[C@@H](N)P(C)(=O)O,3.31% [at 11.4 µM] (inactive),
CC(C)(O)/C=C\C(=O)[C@](C)(O)[C@H]1[C@H](O)C[C@]2(C)[C@@H]3CC=C4[C@@H](C=C(O)C(=O)C4(C)C)[C@]3(C)C(=O)C[C@@]12C,-2.8% [at 11.4 µM] (inactive),
COc1c2c(cc3c1OCO3)CCN(C)C2,,3.98 µM (active)
CCC(COC(=O)NC)NC(=O)Oc1ccccc1 (stereo not given),-14% (inactive),
O=C(c1cc(=O)[nH]c2ccc(Br)cc12)N1CCC2(CC1)OCCO2,1.7% (inactive),
O=C(c1ccco1)N1CCC[C@@]2(CCN(Cc3ccncc3)C2)C1,,12.6 µM (active)
CC(C)[N+](C)(CCC(C(N)=O)(c1ccccc1)c1ccccc1)C(C)C,,3.98 µM (active)
Cn1cc(C(=O)C(=O)N[C@H]2CN3CCC2CC3)c2ccccc21,,0.0631 µM (active)
CC(=O)[C@]1(O)CC[C@@H]2[C@H]3C[C@@H](C)C4=CC(=O)CC[C@@]4(C)[C@H]3[C@@H](O)C[C@]21C,1.26% [at 11.4 µM] (inactive),
